Results with a measured potency or affinity are listed apart. Values without a mark were called inactive. How the calls were made is not given here.
Assay: cytotoxicity in HEK293 cells, dose response, cytotoxicity control, cell-based, plate reader, cherry-pick (AID 651899);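 further: cells exposed to compound for 48 hours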
Settings: series mostly up to 26 µM; activity change, negative = cytotoxicity: at the top concentration
For `O=[N+]([O-])c1ccc(C[n+]2c(-c3ccccc3)cc(-c3ccccc3)cc2-c2ccccc2)cc1`, the “activity change, negative = cytotoxicity” value was 29.9%. For `Cc1nc2nc(SCC(=O)N3CCC4(CC3)OCCO4)nn2c(C)c1Cc1ccccc1`, the “activity change, negative = cytotoxicity” value was 5.47%. For `COc1ccc2c(c1)c(C(=O)CN1CCC3(CC1)OCCO3)c(C)n2Cc1ccccc1`, the “activity change, negative = cytotoxicity” value was -14%. With `CCc1nc2ccc(Br)cc2c(=O)n1-c1ccccc1C(F)(F)F` the “activity change, negative = cytotoxicity” value was -8.64%. In the case of `CC(=O)N1CCN(c2ccc([N+](=O)[O-])cc2C=C2C(=O)NC(=O)NC2=O)CC1`, the “activity change, negative = cytotoxicity” value is reported as -7.17%. With `COc1cc2c3cc1Oc1cc(ccc1O)C[C@@H]1c4c(cc(OC)c(O)c4Oc4cccc(c4)C[C@@H]3N(C)CC2)CC[N+]1(C)C` the “activity change, negative = cytotoxicity” value was 4.48%. In the case of `O=c1[nH]c(N2CCN(Cc3ccc4c(c3)OCO4)CC2)nc2c1CCC2`, the “activity change, negative = cytotoxicity” value is reported as -2.79%.

— PubChem BioAssay AID651899 (Broad Institute, 2012)
